EP2 mod: EP2 receptor modulators, cAMP readout, primary screen, cell-based, HTRF cAMP, PGE2 stimulation; EP2-expressing cells, cAMP HTRF FRET, PGE2 co-stimulation; 260,000 compounds, 0.83% hits; induction, % at 25 µM; Prostaglandin E2 receptor EP2 subtype (Homo sapiens), P43116;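 active = compounds whose cAMP rise, as percent of the full-agonist control response, exceeds 60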;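 also: rat C6 glioma line stably carrying human EP2 under a CMV promoter; the protocol text gives 20 µM as final concentration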
Target sequence (P43116 whole entry, looked up): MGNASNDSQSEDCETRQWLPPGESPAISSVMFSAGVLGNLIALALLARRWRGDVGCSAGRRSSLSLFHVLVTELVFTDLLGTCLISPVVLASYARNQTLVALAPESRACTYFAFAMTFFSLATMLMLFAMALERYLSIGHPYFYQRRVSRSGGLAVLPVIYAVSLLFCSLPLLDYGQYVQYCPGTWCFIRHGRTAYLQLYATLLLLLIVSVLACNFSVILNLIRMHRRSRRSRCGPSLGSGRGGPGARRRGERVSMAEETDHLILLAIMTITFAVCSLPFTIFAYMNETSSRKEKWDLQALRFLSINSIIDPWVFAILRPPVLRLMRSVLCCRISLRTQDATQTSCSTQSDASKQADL
EP2 antag: human EP2 receptor antagonists, primary screen, TR-FRET cAMP, C6 glioma cells; C6 glioma cells expressing human EP2; cells stimulated with saturating PGE2; inhibition, % at 25 µM; 260,000 compounds, 0.52% hits;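 active = percent inhibition above 40 after rounding to a whole number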;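 also: rat C6 glioma host cells with rolipram phosphodiesterase inhibitor present; the protocol text gives 20 µM as final concentration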
Furin inh: human furin inhibitors, primary screen, biochemical, fluorescence intensity; purified furin, fluorogenic substrate cleavage; inhibition, % at 20 µM or 30 µM; 220,000 compounds, 0.061% hits; AID 463115, 2010; in the data active = inhibition above about 25%
HSV replic up: enhancers of HSV replication in host cells, fold increase, host cell viability; HSV replication augmentation in cells; maximum fold increase; 220,000 compounds, 0.005% hits; in the data active = maximum fold increase above about 1.5; tested in PC3 cells
Pf gamet viab: late stage P. falciparum gametocyte viability inhibitors, primary screen, ATP luminescence, HTS; P. falciparum stage V gametocytes, 24 h; inhibition, % at 10.9 µM; 150,000 compounds, 0.065% hits; AID 743093, 2013;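 active = inhibition above the mean plus 3 SD of compounds within the control limits, set per campaign, cut at about 38% in these data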
EP2 cAMP induct: cAMP induction in EP2, EP4, beta2-AR and parental cells, confirmation, counter-screen for EP2 modulator project, cell-based, five parallel assays, C6 glioma, HEK293; cAMP HTRF induction; plus low (about EC15) PGE2 agonist; shares compounds with EP2 mod; 1,300 compounds, 47% hits; AID 1080, 2008; calls only at 20 µM (by protocol);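 active = cAMP induction above 50% in the main assay while under 30% in all four parallel counter assays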;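 also: rat C6 glioma cells stably expressing human EP2 receptor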
Large screens that a line does not name were inactive (follow-up assays come after a bar, where shown). Shown are actives, neighbours in structure and some others; about 1.4% of the full set was active somewhere.

CCCCC(=O)Nc1sc2c(c1C(=O)OCC)CCC(C=O)=C2Cl	EP2 mod 63 (no result: Pf gamet viab) | EP2 cAMP induct active
CC(C)(C)c1cc(CN(CCO)CCO)c(O)c(C(C)(C)C)c1	none
NS(=O)(=O)c1ccc(NC(=O)CN2CCCN(S(=O)(=O)c3ccc(F)cc3)CC2)cc1	none
CN(Cc1ccccc1)C(=S)Nc1cccnc1	none
CCOc1cccc2sc(NC(=O)CC)nc12	none
Cc1cc(N2CCOCC2)nc(NCc2ccccc2)n1	none
Cc1ccc(NC(=O)c2ccccc2-c2ccccc2C(=O)O)cc1C	none
COc1ccc(C(=O)NCc2ccc3c(c2)OCO3)cc1	none
COc1cc(C=O)ccc1OC(=O)c1ccc(C(C)C)cc1	EP2 mod 74 | EP2 cAMP induct inactive
O=C(c1cc2sccc2n1Cc1ccc(F)cc1)N1CCCc2ccccc21	EP2 mod 73 (no result: Pf gamet viab) | EP2 cAMP induct active
CC(O)CNc1nc2c(c(=O)n(C)c(=O)n2C)n1Cc1cccc(Br)c1 (centres undefined)	none
CC1Cc2nc(SCC(N)=O)n(Cc3ccccc3)c(=O)c2S1 (centres undefined)	none (no result: Pf gamet viab)
Cc1ccc(C(=O)CCC(=O)N2CCC(C(N)=O)CC2)cc1	none
N#Cc1ccc(/C=N/NC(=S)Nc2ccc(S(=O)(=O)N3CCOCC3)cc2)cc1	none
CCn1c2ccc(OC)cc2c2nc3ccccc3nc21	none (no result: Pf gamet viab) | EP2 cAMP induct inactive
CCOc1ccc(C2C(C(=O)c3ccco3)=C(O)C(=O)N2CCCn2ccnc2)cc1 (centres undefined)	none (no result: Pf gamet viab)
COc1ccc(Cc2nnc(CCc3ccccc3)s2)cc1	none (no result: EP2 mod, EP2 antag, Furin inh, HSV replic up)
Cc1cc(C)c2c(=O)n(CC(=O)Nc3ccc(Br)c(C)c3)sc2n1	none
Cc1ccc2cc(C(c3nnnn3C(C)(C)C)N3CCOCC3)c(=O)[nH]c2c1C (centres undefined)	none (no result: Furin inh, HSV replic up, Pf gamet viab)
Cc1ccc(-n2nnnc2C(=Cc2ccc(N(C)C)cc2)c2nnnn2-c2ccc(C)cc2)cc1	none (no result: EP2 antag, HSV replic up, Pf gamet viab)
Cc1ccc2c3c(cccc13)-c1ccccc1C2=O	EP2 mod 79.4 | EP2 cAMP induct active
O=C(Cc1csc(Nc2nc(=S)[nH]c3ccccc23)n1)N1CCN(c2cccc(Cl)c2)CC1	none
CCN(c1ccccc1)c1nc(C#N)nc(N(CC)c2ccccc2)n1	none
CC1CCCCN1C(=O)/C(=C\c1ccccc1)c1ccccc1 (centres undefined)	EP2 mod 69.3 (no result: Pf gamet viab) | EP2 cAMP induct inactive
Cc1nc(-c2ccccc2)[nH]c(=O)c1Oc1ccc(Cl)cc1Cl	none
N#Cc1c(-c2ccco2)nc(SCc2ccc(F)cc2)[nH]c1=O	EP2 mod 75.3 (no result: EP2 antag) | EP2 cAMP induct inactive
Cc1ccc2c(c1)-c1nc3ccccc3cc1C2=NC1CCCCC1	EP2 mod 69.9 | EP2 cAMP induct inactive
CCOC(=O)N1CCN(CC(=O)Nc2cc(OCC)ccc2OCC)CC1	none (no result: Pf gamet viab)
CCCNc1nc(-c2ccccc2)c(C(=O)OCC)cc1C#N	none (no result: Pf gamet viab)
Cc1cc(C)cc(N=C2NC(=O)CS2)c1	none (no result: EP2 mod, EP2 antag, Furin inh, HSV replic up)
COC(=O)c1cc2ccsc2n1Cc1ccccc1F	EP2 mod 71.2 | EP2 cAMP induct active
O=c1cc(N2CCCCC2)c(-c2ccccc2)nn1Cc1ccc(F)cc1	EP2 mod 88 | EP2 cAMP induct active
C/C(=N\N=C(c1ccccc1)c1ccccc1)c1ccco1	EP2 mod 81.3 (no result: Pf gamet viab) | EP2 cAMP induct active
Cc1cc(C)nc(SCc2nnc(SCC#N)n2-c2cccc(Cl)c2)n1	none | EP2 cAMP induct inactive
CCN1CC23C=CC(O2)C(C(=O)N2CCC4(CC2)NC(=O)c2cccnc2N4C)C3C1=O (centres undefined)	none (no result: Furin inh, HSV replic up, Pf gamet viab)
CC(C)OCCCNC(=O)CNC(=O)c1ccc(Cl)c(Cl)c1	none
CCc1ccccc1NC(=S)N(Cc1ccco1)C(C)c1cccs1 (centres undefined)	none | EP2 cAMP induct inactive
c1ccc(-c2nn3c(C4CCCCC4)nnc3s2)cc1	EP2 mod 73.1 | EP2 cAMP induct active
CCc1cc2cc(C)cc(C)c2nc1SCC(=O)N1CCCC1	EP2 mod 82 | EP2 cAMP induct inactive
CC(C)NC(=O)C1CCN(C(=O)c2cc3sccc3n2Cc2ccc(F)cc2)CC1	none (no result: Pf gamet viab)
Cn1nc(C(F)(F)F)c(/C=N/OC(=O)c2ccccc2)c1Sc1ccc(Cl)cc1	EP2 mod 69.6 (no result: Pf gamet viab) | EP2 cAMP induct inactive
O=C(O)c1cc2c(s1)-c1ccccc1OC2	EP2 mod 85.6 | EP2 cAMP induct inactive
Cc1ccc(/C=N/Nc2cccc3cccnc23)c(O)c1	none (no result: Pf gamet viab)
Cn1nc(-c2ccccc2)c(-c2nc(-c3cccc(C(F)(F)F)c3)no2)c1Cl	none (no result: Pf gamet viab) | EP2 cAMP induct inactive
CCCCOC(=O)Sc1nc2ccccc2o1	EP2 mod 71 | EP2 cAMP induct inactive
COc1ccc(OC)c(C(=O)CSc2nnc(Cc3cccs3)n2CCc2ccccc2)c1	EP2 mod 66.1 (no result: Pf gamet viab) | EP2 cAMP induct active
CCOc1cc(S(=O)(=O)NCCc2cccc(C)c2)c(OCC)cc1-n1cnnn1	EP2 mod 68 (no result: Pf gamet viab) | EP2 cAMP induct inactive
Cc1ccc(NS(=O)(=O)c2ccc3c(c2)C(=O)c2ccccc2C3=O)c(C)c1	none
CC(Sc1nnc(-c2cccs2)n1Cc1ccccc1)C(=O)NCc1ccc2c(c1)OCO2 (centres undefined)	EP2 mod 69.5 (no result: Pf gamet viab) | EP2 cAMP induct inactive
CCCCNc1nc2c(S(=O)(=O)c3ccccc3)nnn2c2ccccc12	EP2 mod 68.8 (no result: Pf gamet viab) | EP2 cAMP induct inactive
CCOC(=O)c1c(NC(=O)c2ccoc2C)sc(C(=O)N(C)C)c1C	none | EP2 cAMP induct inactive
Cc1ccc(-c2nnn(CC(=O)N(Cc3cccs3)C(C(=O)NC3CCCC3)c3ccncc3)n2)cc1 (centres undefined)	EP2 mod 72.0 (no result: Pf gamet viab) | EP2 cAMP induct inactive
Clc1ccccc1Cn1c(/C=C/c2ccco2)nc2ccccc21	EP2 mod 71 (no result: Pf gamet viab) | EP2 cAMP induct inactive
CN(C)c1oc(-c2ccccc2Cl)nc1P(=O)(c1ccccc1)c1ccccc1	EP2 mod 70.6 (no result: Pf gamet viab) | EP2 cAMP induct active
O=C(CC1c2ccccc2Oc2ccccc21)NCc1ccco1	none (no result: Pf gamet viab)
COc1ccc(C(=O)CSc2nc3[nH]ncc3c(=O)[nH]2)cc1	none
O=C(O)c1cc(C(=O)O)cc(N2C(=O)c3ccccc3C2=O)c1	EP2 mod 86.9 (no result: Furin inh, HSV replic up, Pf gamet viab) | EP2 cAMP induct active
CCCn1c(SCC(=O)Nc2sc(C)c(C)c2C(=O)OCC)nc2c1c(=O)n(C)c(=O)n2C	none | EP2 cAMP induct inactive
O=C(O)c1cccc(NC(=S)NC(=O)c2ccc(-c3ccccc3)cc2)c1	none
CCN=C1S/C(=C\c2cc(OCC)c(O)cc2Br)C(=O)N1CC	none (no result: HSV replic up)
CCOC(=O)CC(=O)CSc1nnc2c(n1)[nH]c1ccccc12	none
CCOC(=O)c1c(NC(=O)CNCC(O)CO)sc(C)c1C (centres undefined)	none (no result: Pf gamet viab)
Cc1cc(Nc2ccc(Br)cc2)n2nc(C)nc2n1	EP2 mod 87.7 (no result: Pf gamet viab) | EP2 cAMP induct inactive
Cc1nc2cc(C)c(C)cc2s1	none
CCOC(=O)c1cnn(-c2nc(-c3ccc(F)cc3)cs2)c1C(F)(F)F	EP2 mod 65.3 | EP2 cAMP induct inactive

Screening data deposited in PubChem by several laboratories.
